Compound activity as filed in PubChem.
Only some compounds are listed: those with a hit (about 3.3% of all), similar ones and a draw of the others.
PfM18AAP inh-1: PfM18AAP inhibitors, malaria aminopeptidase, primary screen, biochemical, QFRET, recombinant enzyme; M18 aspartyl aminopeptidase (Plasmodium falciparum 3D7); H-Glu-NHMec fluorogenic cleavage; inhibition, % at 7.35 µM; 1.2% of 290,000 active;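 active = inhibition above the campaign mean inhibition over all tested compounds plus 3 SD, cut at about 28% in these data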;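 note: 0% = plate median of test compound wells and 100% = 2 mM ZnCl2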
UHRF1 MBD2 ctr: UHRF1 methylated DNA binding inhibitors, primary screen, counter-screen for MBD2 inhibitor project, biochemical, TR-FRET, human UHRF1, single concentration. inhibition, % at 4.4 µM. 0.75% of 370,000 active. AID 687016, 2013. UHRF1 binding to methylated oligo. E3 ubiquitin-protein ligase UHRF1 (Homo sapiens), Q96T88; in the data active = inhibition above about 21%;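 note: UHRF1 SRA domain binding a hemimethylated CpG hairpin DNA probe; 0% = median of test compound wells and 100% = reference inhibitor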
PfGluPho inh: PfG6PD enzyme inhibitors, primary screen, biochemical, fluorescence intensity, uHTS | inhibition, % at 20 µM | 0.78% of 350,000 active | glucose-6-phosphate dehydrogenase-6-phosphogluconolactonase (Plasmodium falciparum 3D7) | PfGluPho enzyme, NADPH resazurin-diaphorase fluorescence | AID 504690, 2011;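 active = inhibition reaching at least a set limit at 20 µM in the primary screen, cut at about 59% in these data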;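 note: 0% = DMSO wells with substrate and 100% = DMSO wells lacking glucose-6-phosphate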
PRMT1 inh: PRMT1 methyltransferase inhibitors, primary screen, biochemical, fluorescence polarization. Protein arginine N-methyltransferase 1 (Homo sapiens), Q99873. recombinant PRMT1, activity-based probe fluorescence polarization. inhibition, % at 2.79 µM. 1.3% of 370,000 active. AID 652257, 2013;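 active = inhibition above about 21% made by adding two undisclosed values, limit read from the data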
MBD2 inh: inhibitors of MBD2 binding to methylated DNA, primary screen, biochemical, TR-FRET, DNA-binding domain, human. 0.31% of 370,000 active. AID 686964, 2013. Methyl-CpG-binding domain protein 2 (Homo sapiens), Q9UBB5. inhibition, % at 4.4 µM. MBD2 binding to methylated oligonucleotide; in the data active = inhibition above about 13%
PfM18AAP inh-2: PfM18AAP inhibitors, malaria aminopeptidase, confirmation, biochemical, QFRET, recombinant enzyme, triplicate; shares compounds with PfM18AAP inh-1; H-Glu-NHMec fluorogenic cleavage; inhibition, % at 7.35 µM; 28% of 2,400 active;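 active = mean inhibition over replicate wells above the hit cutoff set for the earlier primary screen, cut at about 29% in these data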;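 note: 0% = median of test compound wells and 100% = 2 mM ZnCl2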
CTSL1 counter: cathepsin L1 inhibitors, retest, confirmation, counter-screen for PFM18AAP inhibitor project, biochemical, QFRET, triplicate; shares compounds with PfM18AAP inh-1; purified cathepsin L1, Z-Leu-Arg-MCA fluorescence; inhibition, % at 5.96 µM; 2,400 tested, under 10 active;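 active = average inhibition across replicates above the hit cutoff set in the earlier primary screen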;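 note: 0% = median of test compound wells and 100% = Z-Phe-Ala-diazomethylketone 1 µM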
Numbers without * were called inactive; / = not tested or not shown.

SMILES	PfM18AAP inh-1	UHRF1 MBD2 ctr	PfGluPho inh	PRMT1 inh	MBD2 inh	PfM18AAP inh-2	CTSL1 counter
CCC(C)[C@H](NC(=O)NCc1ccc(OC)c(OC)c1)C(=O)O (stereo partly drawn)	1.6	-2.7	12.3	-4.3	3.5	/	/
CCN(CC)c1ccc(/C=C2\CCC(/C=C(\C#N)C(=O)Nc3ccccc3F)=C2N2CCOCC2)cc1	6.3	-0.2	46.3	-2.9	1.4	/	/
CCOC(=O)C1(CC2CC2)CCN(S(=O)(=O)/C=C/c2ccccc2)CC1	-5.5	-2.7	-14.7	1.9	-1.9	/	/
Cc1cnc(N)nc1-c1ccccc1	/	-2.5	6.1	-3.1	3.3	/	/
O=C(/C=C(\c1ccc(Cl)cc1)n1cncn1)c1ccc(Cl)cc1	72.9*	/	3.2	/	/	15.2	4.5
COc1ccc(-n2c(Cn3nnc4ccccc43)n[nH]c2=S)cc1	38.5*	2.4	43.0	0.5	-1.1	11.3	0.3
CN(C)S(=O)(=O)c1ccc(C(=O)NC(=O)CSc2ccccc2)cc1	-1.9	-3.2	-1.8	1.6	-2.1	/	/
CC(C)CC(C(=O)Nc1cccc(O)c1)N1C(=O)c2ccccc2C1=O (stereo not drawn)	6.9	-2.0	6.6	-1.8	-2.6	/	/
Cc1c(Cl)cccc1NC(=S)Nn1cnnc1	75.9*	3.9	37.3	4.2	-1.6	75.7*	2.1
CCOc1ccccc1NC(=O)Nn1cnnc1	59.9*	-2.0	-0.4	-3.0	-2.7	43.7*	-10.6
COc1ccc(C(=O)Nc2ccc3c(c2)C(=O)c2ccccc2C3=O)cc1OC	-3.0	-2.1	0.2	1.4	-0.3	/	/
O=C(Nn1cnnc1)c1ccc(Cl)cc1	41.9*	0.2	11.9	-0.2	0.7	25.8	0.3
Cc1cc(=O)[nH]c(N/N=C/c2ccc(O)c(O)c2)n1	45.0*	-1.8	-25.6	-4.2	2.1	21.3	8.0
Cc1ccc(S(=O)(=O)N2C(=O)CCC2C(=O)Nn2cnnc2)cc1 (stereo not drawn)	66.2*	0.0	-9.1	-3.3	2.9	32.3*	-2.9
CC(C)CN1C(=O)C[C@]2(C(=O)N(C)c3ccc(NC(=O)C(F)(F)F)cc32)C1c1ccccc1 (stereo partly drawn)	/	1.5	/	-3.1	-3.2	/	/
Cc1cccc(-n2nc3c(c2NC(=O)c2ccco2)CS(=O)C3)c1C (stereo not drawn)	1.8	-1.0	4.8	4.0	9.7	/	/
COc1ccc(-c2c(C)nc3c(-c4ccccn4)cnn3c2N)cc1	37.6*	-1.2	2.7	-0.3	-1.0	22.5	2.6
CCCCn1c(SCC(=O)c2ccc(O)c(O)c2)nc2ccsc2c1=O	37.4*	/	-37.9	/	/	27.6	3.9
Oc1ccc(/C=N/Nc2ccc(Cl)nn2)cc1O	47.3*	0.8	-5.2	2.9	-2.7	18.4	4.1
c1ccc2c(c1)NCC1CCCN21 (stereo not drawn)	37.4*	5.0	54.4	10.1	-4.6	-69.7	-3.6
Cn1c(-c2cccc3ccccc23)n[nH]c1=S	37.0*	2.2	17.8	-0.9	3.0	-11.8	-6.7
CCCCOC(=O)CCN1C(=O)/C(=C/c2ccccc2)SC1=S	/	-1.2	/	4.6	-1.1	/	/
O=C(COc1ccccc1)NC1=NCCS1	-5.6	0.1	-13.1	0.2	3.8	/	/
Cc1nc(C)c(C(=O)NNC(=O)Nc2ccc(Cl)cc2)s1	54.9*	-3.1	1.1	-4.3	-2.6	25.4	4.0
